# Assays:
# Experiment in all cases: universal protein binding microarray (PBM); transcription factors of Arabidopsis thaliana; high values mean tight binding
# Details in all cases: protein: recombinant; tags: GST; chain copies: 2; dsDNA, one strand shown
# GST-ANAC092(1-176) = target: T1, GST-ANAC092(1-176) (Arabidopsis thaliana, UniProt Q9FKA0 1-176)
# T1 sequence: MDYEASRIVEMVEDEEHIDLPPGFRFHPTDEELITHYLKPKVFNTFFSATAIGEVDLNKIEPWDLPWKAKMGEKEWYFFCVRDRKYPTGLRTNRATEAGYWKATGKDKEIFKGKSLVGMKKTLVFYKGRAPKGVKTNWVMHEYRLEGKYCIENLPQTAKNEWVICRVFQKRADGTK
# Summary of the method: (§1)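 Binding is expressed as the normalised enrichment score (E-score). Proteins carrying a GST tag, whether NAC-domain, full-length or DNA-binding-domain forms, were induced in cells, and zinc acetate was added for zinc-finger proteins. After purification on glutathione–Sepharose 4B and quantification by A280 or anti-GST western blot, each was applied in duplicate at 200 to 500 nM final to custom all-10-mer Agilent 4 × 180K arrays made double-stranded by primer extension. Gapped and ungapped 8-mers were scored.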
# GST-NTL6(1-168) = GST-NTL6(1-168) (Arabidopsis thaliana, UniProt Q9SCK6 1-168)
# Summary of the method: as §1
# GST-ANAC055(1-171) = target: T2, GST-ANAC055(1-171) (Arabidopsis thaliana, UniProt Q9LDY8 1-171)
# T2 sequence: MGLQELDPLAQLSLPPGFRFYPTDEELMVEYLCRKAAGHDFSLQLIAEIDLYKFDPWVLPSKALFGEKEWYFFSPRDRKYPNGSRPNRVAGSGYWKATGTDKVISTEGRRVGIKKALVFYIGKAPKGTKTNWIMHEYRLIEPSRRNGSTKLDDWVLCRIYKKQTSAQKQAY
# Summary of the method: as §1
# GST-ATAF1 NAC domain = target: T3, GST-ATAF1 NAC domain (Arabidopsis thaliana, UniProt Q39013 7-158)
# T3 sequence: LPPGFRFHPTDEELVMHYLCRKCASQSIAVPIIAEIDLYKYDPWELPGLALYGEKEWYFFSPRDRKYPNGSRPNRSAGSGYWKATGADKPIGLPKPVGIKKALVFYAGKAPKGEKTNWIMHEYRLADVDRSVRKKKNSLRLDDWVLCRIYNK
# Summary of the method: as §1
# [1] = target: T4, GST-ANAC092(1-285) full length (Arabidopsis thaliana, UniProt Q9FKA0 1-285)
# T4 sequence: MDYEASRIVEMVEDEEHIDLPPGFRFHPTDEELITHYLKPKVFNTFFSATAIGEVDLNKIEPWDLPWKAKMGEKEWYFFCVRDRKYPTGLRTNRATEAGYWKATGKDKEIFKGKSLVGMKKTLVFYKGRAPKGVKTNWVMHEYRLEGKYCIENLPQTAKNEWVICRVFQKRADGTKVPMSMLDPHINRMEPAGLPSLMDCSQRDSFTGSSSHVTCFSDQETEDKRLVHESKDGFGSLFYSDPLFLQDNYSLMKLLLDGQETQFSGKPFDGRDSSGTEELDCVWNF
# Summary of the method: as §1
# GST-NST2(1-184) = target: T5, GST-NST2(1-184) (Arabidopsis thaliana, UniProt Q9M274 1-184)
# T5 sequence: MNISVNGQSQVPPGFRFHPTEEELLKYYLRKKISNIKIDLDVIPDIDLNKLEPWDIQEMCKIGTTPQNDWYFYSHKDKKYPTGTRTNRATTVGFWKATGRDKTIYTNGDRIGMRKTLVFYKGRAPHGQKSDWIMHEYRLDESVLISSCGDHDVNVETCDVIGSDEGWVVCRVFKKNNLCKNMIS
# Summary of the method: as §1
# GST-NTL8 NAC domain = target: T6, GST-NTL8 NAC domain (Arabidopsis thaliana, UniProt Q9XIN7 14-156)
# T6 sequence: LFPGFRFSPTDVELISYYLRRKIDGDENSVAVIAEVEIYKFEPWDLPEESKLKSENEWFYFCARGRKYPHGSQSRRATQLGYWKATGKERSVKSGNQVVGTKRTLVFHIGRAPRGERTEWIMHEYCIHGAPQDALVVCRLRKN
# Summary of the method: as §1
# GST-SND1(1-203) = target: T7, GST-SND1(1-203) (Arabidopsis thaliana, UniProt Q9LPI7 1-203)
# T7 sequence: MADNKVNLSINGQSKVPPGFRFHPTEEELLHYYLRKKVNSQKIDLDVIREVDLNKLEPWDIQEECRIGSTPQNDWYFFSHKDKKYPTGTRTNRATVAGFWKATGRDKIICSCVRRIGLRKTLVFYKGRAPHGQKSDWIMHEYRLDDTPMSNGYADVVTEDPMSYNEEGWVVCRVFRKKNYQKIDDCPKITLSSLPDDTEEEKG
# Summary of the method: as §1
# GST-VND3 NAC domain = target: T8, GST-VND3 NAC domain (Arabidopsis thaliana, UniProt Q9FH59 12-162)
# T8 sequence: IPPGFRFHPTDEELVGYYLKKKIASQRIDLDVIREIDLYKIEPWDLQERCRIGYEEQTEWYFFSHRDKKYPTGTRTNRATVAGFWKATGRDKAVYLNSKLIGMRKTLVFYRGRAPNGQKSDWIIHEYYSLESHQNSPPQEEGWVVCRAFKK
# Summary of the method: as §1
# GST-VND7 NAC domain = target: T9, GST-VND7 NAC domain (Arabidopsis thaliana, UniProt Q9C8W9 9-158)
# T9 sequence: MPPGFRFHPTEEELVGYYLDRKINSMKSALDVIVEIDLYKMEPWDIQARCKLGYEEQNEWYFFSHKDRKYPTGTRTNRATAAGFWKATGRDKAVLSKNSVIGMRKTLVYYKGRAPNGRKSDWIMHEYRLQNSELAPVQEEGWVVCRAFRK
# Summary of the method: as §1
# GST-NAP(1-166) = target: T10, GST-NAP(1-166) (Arabidopsis thaliana, UniProt O49255 1-166)
# T10 sequence: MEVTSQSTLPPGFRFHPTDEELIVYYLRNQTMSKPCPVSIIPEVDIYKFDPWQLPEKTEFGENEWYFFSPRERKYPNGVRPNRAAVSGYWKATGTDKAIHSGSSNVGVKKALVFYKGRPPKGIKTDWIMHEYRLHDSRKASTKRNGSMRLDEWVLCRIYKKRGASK
# Summary of the method: as §1
# GST-ANAC019 NAC domain = target: T11, GST-ANAC019 NAC domain (Arabidopsis thaliana, UniProt Q9C932 14-162)
# T11 sequence: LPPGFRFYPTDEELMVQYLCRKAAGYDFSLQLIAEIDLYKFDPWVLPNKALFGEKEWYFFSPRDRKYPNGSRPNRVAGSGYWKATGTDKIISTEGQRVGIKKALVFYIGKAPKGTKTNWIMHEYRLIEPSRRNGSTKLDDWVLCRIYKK
# Summary of the method: as §1
# Sequence of GST-NTL6(1-168) (Q9SCK6 1-168): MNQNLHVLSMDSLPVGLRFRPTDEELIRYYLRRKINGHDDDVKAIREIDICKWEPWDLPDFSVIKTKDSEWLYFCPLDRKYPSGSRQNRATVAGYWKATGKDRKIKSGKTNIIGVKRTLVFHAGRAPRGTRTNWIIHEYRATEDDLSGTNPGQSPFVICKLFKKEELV
Sequence,binding signal (GST-ANAC092(1-176)) [E-score],binding signal (GST-NTL6(1-168)) [E-score],binding signal (GST-ANAC055(1-171)) [E-score],binding signal (GST-ATAF1 NAC domain) [E-score],binding signal [1] [E-score],binding signal (GST-NST2(1-184)) [E-score],binding signal (GST-NTL8 NAC domain) [E-score],binding signal (GST-SND1(1-203)) [E-score],binding signal (GST-VND3 NAC domain) [E-score],binding signal (GST-VND7 NAC domain) [E-score],binding signal (GST-NAP(1-166)) [E-score],binding signal (GST-ANAC019 NAC domain) [E-score]
TACCTTAA,0.193,0.42,0.0879,0.131,0.26,0.149,0.298,0.291,0.16,0.0949,,
ATACTTAA,0.0831,0.445,0.14,0.245,0.164,0.224,0.154,0.246,0.187,0.106,0.0565,
CTAAGCAA,0.201,0.461,,,0.314,0.272,0.254,0.473,0.134,0.184,,0.0628
ACCTTAAC,0.126,0.415,0.156,0.155,0.147,0.154,0.16,0.13,0.156,0.077,,
TGGAGTAA,0.319,0.105,0.128,0.11,0.342,0.317,,0.454,0.0609,0.131,,
GTGGAGTA,0.275,0.0723,0.0843,0.217,0.332,0.242,,0.402,0.0649,0.15,0.0918,
ATTGCTTC,0.259,0.348,0.0988,,0.351,0.259,0.278,0.411,0.143,0.213,,0.108
TACGCTAA,0.433,0.118,0.0682,0.19,0.44,0.331,,0.475,0.171,0.131,,
GAGGTAAC,0.191,0.155,,0.0779,0.2,0.078,0.437,0.236,0.0659,0.0864,,0.078
TTAAGCAA,0.357,0.471,0.133,0.133,0.356,0.334,0.252,0.473,0.198,0.227,,
TGAAGTAA,0.242,0.377,0.155,0.169,0.323,0.324,0.437,0.424,0.131,0.132,,
GTTGCTTA,0.342,0.425,0.0695,0.0821,0.393,0.327,0.13,0.469,0.0814,0.14,,
AAGCAAGC,0.344,0.167,,,0.417,0.23,0.209,0.443,0.139,0.114,,0.0929
ATACGCTA,0.451,0.0936,0.223,0.187,0.466,0.331,,0.458,0.163,0.182,0.155,
CGAAGTAA,0.199,0.448,0.143,0.23,0.279,0.223,0.416,0.303,0.138,0.19,,0.128

# From PMC4081100, “A DNA-binding-site landscape and regulatory network analysis for NAC transcription factors in Arabidopsis thaliana”
